# Results from PubChem BioAssay (NCI).
# About 83,000 compounds went through this panel and 20% of them were active in at least one assay; those are over-represented in the sample as a whole.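 Interpretation: 100, growth as untreated; towards 0, rising growth inhibition; 0, no net growth; 0 to -100, cell death. Compounds scoring below 10 were considered active.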 A number with no mark means an inactive call. The source made the active and inactive calls.
# Test system: HOP-62 NSCLC
# Assay: NCI-60 one-dose screen, 48 h (100 = growth as untreated, 0 = no growth, -100 = all killed)
# Conditions: 10 µM unless noted
row,SMILES,growth
1,Nc1[nH]n2cc(-c3ccc(F)cc3)nc2c1N=Nc1ccc(S(N)(=O)=O)cc1,90.7%
2,O=C(Nc1ncccc1OCc1ccccc1)NC1CCCCCC1,102%
3,CCNc1nc(O)c(/C=C2\C=Nc3ncccc32)s1,-26.5% (active)
4,Cn1cc(-c2nn3cc(-c4cccs4)nc3s2)c2cc(F)ccc21,28.4%
5,Cc1ccc(-c2nc(/C=C3/C(=O)Nc4ccc(F)cc43)c3ccccn23)cc1,92.8%
6,O=[N+]([O-])c1ccc(-c2cn3nc(-c4c[nH]c5ccccc45)sc3n2)cc1,94.6%
7,O=C(CI)NC(=O)NC(=O)NCc1ccccc1,85.9%
8,O=C(Nc1cc(Cl)ccc1O)c1cccc(Nc2ccnc(C(F)(F)F)c2)c1,64.8%
9,N#Cc1c(Nc2ccc(N3CCOCC3)cc2)nc(SCC(=O)c2ccc(Br)cc2)nc1-c1ccccc1,92.6%
10,COc1cc(OC)c(/C=C/C(=O)c2c(O)cc(OC)c(C3CCN(C)CC3)c2OC)c(OC)c1,-96.2% (active)
11,CCS/C(Nc1ccccc1)=C(\C#N)C(=O)Nc1ccc(OC)cc1,34.2%
12,C=CN(C(=O)N1CCN(c2cc3c(cc2F)c(=O)c(C(=O)O)cn3C2CC2)CC1)c1nc(-c2ccc(OC)cc2)cs1,18.5%
13,O=C(Nc1ccccc1[N+](=O)[O-])c1ccc(Cl)c(Cl)c1,102%
14,CCn1cc(CNc2ccc(C(=O)Nc3cc4cc(OC)c(OC)cc4c(C)n3)cc2)cn1,39.6%
15,COc1ccc2c(c1)c(-c1nc(-c3c[nH]c4ncccc34)cs1)cn2CCCN1CCOCC1,28.9%
16,C[n+]1ccc(CCc2c[nH]c3ccccc23)cc1,69.3%
17,CC(C)CCN(CCC(C)C)CC(O)c1cc2c(c3ccccc13)CCCC2 (stereo not given),85.6%
18,CO[C@H]1CC(=O)n2c3ccccc3c3c4c(c5c6ccccc6n1c5c32)C(=O)NC4=O,54.4%
19,COc1ccc(C2=CN3CC=CC3CC2=O)cc1 (stereo not given),91.1%
20,COc1cccc(/C=C/C(=O)c2cc3c(N)c(C(=O)Nc4cccc5ccccc45)sc3nc2C)c1,25%

row,SMILES,growth
1,Cc1ccc(CNc2ccc3nc(CCC(C)C)[nH]c3c2)cc1,99.6%
2,COc1ccc(/C(C)=C(/c2ccc(OCCCN(C)C)cc2)c2ccc(OC(=O)c3ccccc3)cc2)cc1,92.3%
3,COC(=O)CC[C@@H]1O[C@@H](c2ccc(F)cc2)[C@@H](O)[C@H]1O,104%
4,O=C1/C=C/[C@@H](O)[C@@H]2C[C@@H](O)C[C@H]2/C=C/CCC[C@H](CCO)O1,31%
5,COc1cccc(-c2cc(-c3cccc(Cl)c3)c(C#N)c(=O)[nH]2)c1,68.5%
6,COc1ccc(CNc2c3ccccc3nc3ccccc23)c(OC)c1,47.2%
7,CCN(CC)c1ccc(CNc2cc(C)nc3ccccc23)cc1,77.1%
8,O=C1Nc2ccccc2/C1=C\c1c[nH]c2ccc(Br)cc12,56.5%
9,O=C(CCCCCNC(=O)c1cc(=O)c(O)co1)Nc1ccccc1,115%
10,CCOc1ccc(-n2nc(C(=O)NCc3ccccc3OC)nc2-c2cc(OC)c(OC)c(OC)c2)cc1,62.2%
11,COc1ccc(-c2nc(/C=C3\C(=O)N(C)c4ccccc43)c3ccccn23)cc1,62.7%
12,FC(F)(F)Oc1cccc(-c2cnc3ccc(-c4ccncc4)nn23)c1,20.2%
13,CCN1C(=O)N(CC)C2C1NN=c1s/c(=C3\C(=O)N(CC(C)C)c4ccccc43)c(=O)n12 (stereo not given),45.6%
14,COc1cc(OC)c(C(=O)C(CN(C)C)CN(C)C)cc1OC,84.7%
15,Cc1ccc(/C=C/C(=O)c2ccc(-n3cc(CN4CCN(c5cc6c(cc5F)c(=O)c(C(=O)O)cn6C5CC5)CC4)nn3)cc2)cc1,81.3%
16,NC1(CO)COC(c2ccccc2)OC1 (stereo not given),104%
17,COc1cc(C2C(C(=O)OCc3ccccc3)=C(C)NC(C)=C2C(=O)OCc2ccccc2)cc(OC)c1OC,51%
18,CC1=C(CCC(C)NCc2ccc(OCCCN3CCCCC3)cc2)C(C)(C)CCC1 (stereo not given),-67.6% (active)
19,N#C/C(=C\c1ccc([N+](=O)[O-])cc1)n1nnc2cc(F)c(F)cc21,63.9%
20,CS(=O)(=O)c1ccc(NC(=O)c2ccccc2)nc1,95.6%

# Test system: NCI-H460 lung
# Assay: as above
# Conditions: 10 µM unless noted
row,SMILES,growth
1,Nc1[nH]n2cc(-c3ccc(F)cc3)nc2c1N=Nc1ccc(S(N)(=O)=O)cc1,58.8%
2,O=C(Nc1ncccc1OCc1ccccc1)NC1CCCCCC1,93.5%
3,CCNc1nc(O)c(/C=C2\C=Nc3ncccc32)s1,2.41% (active)
4,Cn1cc(-c2nn3cc(-c4cccs4)nc3s2)c2cc(F)ccc21,8.02% (active)
5,Cc1ccc(-c2nc(/C=C3/C(=O)Nc4ccc(F)cc43)c3ccccn23)cc1,36%
6,O=[N+]([O-])c1ccc(-c2cn3nc(-c4c[nH]c5ccccc45)sc3n2)cc1,98%
7,O=C(CI)NC(=O)NC(=O)NCc1ccccc1,102%
8,O=C(Nc1cc(Cl)ccc1O)c1cccc(Nc2ccnc(C(F)(F)F)c2)c1,30.5%
9,N#Cc1c(Nc2ccc(N3CCOCC3)cc2)nc(SCC(=O)c2ccc(Br)cc2)nc1-c1ccccc1,114%
10,COc1cc(OC)c(/C=C/C(=O)c2c(O)cc(OC)c(C3CCN(C)CC3)c2OC)c(OC)c1,-75% (active)
11,CCS/C(Nc1ccccc1)=C(\C#N)C(=O)Nc1ccc(OC)cc1,10.1%
12,C=CN(C(=O)N1CCN(c2cc3c(cc2F)c(=O)c(C(=O)O)cn3C2CC2)CC1)c1nc(-c2ccc(OC)cc2)cs1,10.8%
13,O=C(Nc1ccccc1[N+](=O)[O-])c1ccc(Cl)c(Cl)c1,93.4%
14,CCn1cc(CNc2ccc(C(=O)Nc3cc4cc(OC)c(OC)cc4c(C)n3)cc2)cn1,86.7%
15,COc1ccc2c(c1)c(-c1nc(-c3c[nH]c4ncccc34)cs1)cn2CCCN1CCOCC1,25.7%
16,C[n+]1ccc(CCc2c[nH]c3ccccc23)cc1,107%
17,CC(C)CCN(CCC(C)C)CC(O)c1cc2c(c3ccccc13)CCCC2 (stereo not given),75.3%
18,CO[C@H]1CC(=O)n2c3ccccc3c3c4c(c5c6ccccc6n1c5c32)C(=O)NC4=O,29.1%
19,COc1ccc(C2=CN3CC=CC3CC2=O)cc1 (stereo not given),106%
20,COc1cccc(/C=C/C(=O)c2cc3c(N)c(C(=O)Nc4cccc5ccccc45)sc3nc2C)c1,-0.349% (active)

row,SMILES,growth
1,Cc1ccc(CNc2ccc3nc(CCC(C)C)[nH]c3c2)cc1,106%
2,COc1ccc(/C(C)=C(/c2ccc(OCCCN(C)C)cc2)c2ccc(OC(=O)c3ccccc3)cc2)cc1,67.1%
3,COC(=O)CC[C@@H]1O[C@@H](c2ccc(F)cc2)[C@@H](O)[C@H]1O,109%
4,O=C1/C=C/[C@@H](O)[C@@H]2C[C@@H](O)C[C@H]2/C=C/CCC[C@H](CCO)O1,15.9%
5,COc1cccc(-c2cc(-c3cccc(Cl)c3)c(C#N)c(=O)[nH]2)c1,78.5%
6,COc1ccc(CNc2c3ccccc3nc3ccccc23)c(OC)c1,16.6%
7,CCN(CC)c1ccc(CNc2cc(C)nc3ccccc23)cc1,58.2%
8,O=C1Nc2ccccc2/C1=C\c1c[nH]c2ccc(Br)cc12,80.8%
9,O=C(CCCCCNC(=O)c1cc(=O)c(O)co1)Nc1ccccc1,111%
10,CCOc1ccc(-n2nc(C(=O)NCc3ccccc3OC)nc2-c2cc(OC)c(OC)c(OC)c2)cc1,30.5%
11,COc1ccc(-c2nc(/C=C3\C(=O)N(C)c4ccccc43)c3ccccn23)cc1,63.4%
12,FC(F)(F)Oc1cccc(-c2cnc3ccc(-c4ccncc4)nn23)c1,17.6%
13,CCN1C(=O)N(CC)C2C1NN=c1s/c(=C3\C(=O)N(CC(C)C)c4ccccc43)c(=O)n12 (stereo not given),5.36% (active)
14,COc1cc(OC)c(C(=O)C(CN(C)C)CN(C)C)cc1OC,109%
15,Cc1ccc(/C=C/C(=O)c2ccc(-n3cc(CN4CCN(c5cc6c(cc5F)c(=O)c(C(=O)O)cn6C5CC5)CC4)nn3)cc2)cc1,89.7%
16,NC1(CO)COC(c2ccccc2)OC1 (stereo not given),108%
17,COc1cc(C2C(C(=O)OCc3ccccc3)=C(C)NC(C)=C2C(=O)OCc2ccccc2)cc(OC)c1OC,25.6%
18,CC1=C(CCC(C)NCc2ccc(OCCCN3CCCCC3)cc2)C(C)(C)CCC1 (stereo not given),-77% (active)
19,N#C/C(=C\c1ccc([N+](=O)[O-])cc1)n1nnc2cc(F)c(F)cc21,11.7%
20,CS(=O)(=O)c1ccc(NC(=O)c2ccccc2)nc1,105%
